PubChem BioAssay
Calls of active or inactive are those of the source. Unless noted, the rule behind the calls is not given here.

What was measured:
[1] = tested on: XIP peptide (Xip251-270) binding; experiment: XIP fragment 251-270 binding compounds – biochemical, small-molecule microarray, fluorescence 635/667 nm, 0.1 µg/mL protein, primary screen (AID 1182); conditions: fluorescent protein binding, 635 nm, higher = more signal, called active from +8 up or from −8 down
[2] = tested on: XIP peptide (Xip251-270); experiment: compounds binding XIP fragment 251-270 – biochemical, small-molecule microarray, fluorescence 635/667 nm, 0.5 µg/mL protein, primary screen (AID 1183); conditions: fluorescence 635 nm, higher = more signal
[3] = blood-stage malaria parasite viability loss – strain 3D7, DAPI fluorescence, 100 nL, primary screen (AID 1184);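 note: parasites grown inside human red blood cells in medium with human serum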; conditions: P. falciparum 3D7 growth, 3 d, higher = more signal
[4] = biological target: Homeobox protein Hox-A13 (Mus musculus) (UniProt Q62424); experiment: disruptors of Hoxa13 oligonucleotide interaction – biochemical, fluorescence polarization, labeled oligonucleotide, primary screen (AID 1185); conditions: Hoxa13:DNA binding, 15 min, higher = more signal, called active from +8 up or from −8 down
[5] = blockers of DNA damage checkpoint Chk1 activation – imaging, HeLa, hydroxyurea, phospho-Chk1 antibody, percent positive cells, primary screen (AID 1186); conditions: hydroxyurea-induced phospho-Chk1 immunofluorescence imaging, higher = more signal
[6] = blockers of DNA damage checkpoint Chk1 activation – imaging, HeLa, hydroxyurea, phospho-Chk1 nuclear intensity, primary screen (AID 1187); conditions: hydroxyurea-induced phospho-Chk1 immunofluorescence imaging, higher = more signal

Chain of Homeobox protein Hox-A13 (Mus musculus) (Q62424 whole entry, looked up): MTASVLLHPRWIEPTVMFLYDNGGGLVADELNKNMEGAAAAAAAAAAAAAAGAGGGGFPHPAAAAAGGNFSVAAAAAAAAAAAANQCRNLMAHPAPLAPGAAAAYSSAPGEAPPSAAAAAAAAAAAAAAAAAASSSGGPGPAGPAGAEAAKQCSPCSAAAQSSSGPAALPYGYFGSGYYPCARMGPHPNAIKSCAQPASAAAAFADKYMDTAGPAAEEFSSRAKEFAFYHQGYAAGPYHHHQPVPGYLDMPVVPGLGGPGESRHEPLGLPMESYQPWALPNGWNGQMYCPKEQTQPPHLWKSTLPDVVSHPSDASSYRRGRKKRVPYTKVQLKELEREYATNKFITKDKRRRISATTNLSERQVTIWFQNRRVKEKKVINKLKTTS

Row | Compound | composite z-score [1] | composite z-score [2] | z-score [3] | z-score [4] | z-score [5] | z-score [6]
1 | C=CC[C@@]12N=C(c3ccc(OCCCO)cc3)O[C@@H]1c1ccccc1N(CCC)C2=O | 2.48 (inactive) | 0.759 | -2.25 | -4.8 (inactive) | 0.291 (inactive) | 0.58 (inactive)
2 | O=C1O[C@@H](c2ccccc2)[C@@H](c2ccccc2)N2[C@@H](c3ccc(OCCO)cc3)[C@]3(C(=O)Nc4ccc(C#CCCO)cc43)[C@@H](C(=O)O)[C@H]12 | 0.901 (inactive) | 0.443 | 0.612 | -5.86 (inactive) | -0.368 (inactive) | -0.451 (inactive)
3 | NC(=O)N1C(=O)C2C(C1=O)C1C=C(CCCO)C2C(c2ccc(CN3CCCC3)cc2)N1Cc1cc2c(cc1Br)OCO2 (centres undefined) | 0.224 (inactive) | -0.0073 | -0.459 | -4.36 (inactive) | 0.504 (inactive) | 0.519 (inactive)
4 | [N-]=[N+]=NCc1ccccc1[C@@H]1OC(c2ccc(OCCCO)cc2)=N[C@]1(Cc1ccccc1N=[N+]=[N-])C(=O)NCC(O)CO (some centres undefined) | 1.45 (inactive) | 0.5 | -2.31 | -2.19 (inactive) | -0.168 (inactive) | 0.0749 (inactive)
5 | COc1ccc(CCNC(=O)[C@@H]2c3ccccc3C(=O)N(Cc3ccccc3OC)[C@H]2c2ccc(CO)cc2)cc1 | 0.675 (inactive) | 0.393 | -0.996 | -4.7 (inactive) | -0.0274 (inactive) | -0.213 (inactive)
6 | C=CCC(OC(C)=O)[C@@H]1[C@@H](N(Cc2cc3ccccc3o2)C(=O)c2cccc3ccccc23)c2cc(OCCCO)ccc2N1C(=O)c1ccc2ccccc2n1 (some centres undefined) | -0.667 (inactive) | 0.202 | -1.99 | -1.2 (inactive) | -0.0897 (inactive) | 0.0983 (inactive)
7 | COc1ccc(C#Cc2ccc3c(c2)[C@]2(C(=O)N3)[C@H](C(=O)O)[C@H]3C(=O)O[C@H](c4ccccc4)[C@H](c4ccccc4)N3[C@@H]2c2ccccc2OCCO)cc1 | 1.89 (inactive) | 0.833 | -2.15 | -3 (inactive) | 0.135 (inactive) | 0.175 (inactive)
8 | COCCCNC(=O)[C@@]1(CCC(=O)OC(C)(C)C)COC(c2ccc(OCCCO)cc2)=N1 | 0.192 (inactive) | 0.732 | -0.547 | -5.74 (inactive) | -0.0385 (inactive) | 0.304 (inactive)
9 | O=C1C2C=CC(C(O)c3ccc([N+](=O)[O-])cc3)N(Nc3ccccc3F)C2C(=O)N1c1ccccc1 (centres undefined) | 0.946 (inactive) | 0.679 | -0.111 | -3.41 (inactive) | 0.8 (inactive) | -0.314 (inactive)
10 | CC(C)N1C(=O)c2ccccc2[C@](C)(C(=O)NCC(F)(F)F)[C@@H]1c1ccc(CO)cc1 | 0.112 (inactive) | 0.464 | -0.805 | -1.98 (inactive) | 0.256 (inactive) | 0.462 (inactive)
11 | CC[C@@H]1C=C(C(=O)O)[C@H](c2ccc(OC)cc2)N1S(=O)(=O)c1ccc(C)cc1 | 1.98 (inactive) | 0.129 | 2.03 | -2.62 (inactive) | -0.745 (inactive) | -1.26 (inactive)
12 | COCC(=C=CC[C@H](O)c1ccccc1OCCO)C[C@H](O)COCc1ccccc1 | 0.195 (inactive) | 0.148 | -1.77 | -4.37 (inactive) | 0.141 (inactive) | 0.058 (inactive)
13 | CCOC(=O)C1=CC[C@@H](c2ccc(OC)cc2)N(S(=O)(=O)c2ccc(C)cc2)[C@H]1c1ccc(C)cc1 | 0.3 (inactive) | 0.44 | 0.869 | -0.57 (inactive) | -0.0113 (inactive) | -0.5 (inactive)
14 | C=CC[C@@]1(C(=O)N(C)C)N=C(c2ccc(OCCCO)cc2)O[C@@H]1c1ccccc1CN=[N+]=[N-] | 0.161 (inactive) | 0.774 | -2.33 | -4.32 (inactive) | -0.274 (inactive) | -0.052 (inactive)
15 | C=C(CCCC)/C(=C/C[C@H](OC(=O)c1ccncc1)c1cccc(OCCO)c1)c1cnc2ccccc2c1 | 0.867 (inactive) | 0.654 | -2.97 | -3.75 (inactive) | 0.218 (inactive) | 0.367 (inactive)
16 | COC(=O)[C@@]1(Cc2ccc(F)cc2)[C@H]2c3cc(C(=O)N4CCCC4)n(Cc4ccccn4)c3C[C@H]2CN1C(=O)c1ccccc1 | 0.224 (inactive) | 0.769 | -1.68 | -4.98 (inactive) | 0.0348 (inactive) | -0.0643 (inactive)
17 | CCCCC(O)C1C=CC2C(=O)N(c3ccccc3)C(=O)C2N1Nc1ccc([N+](=O)[O-])cc1 (centres undefined) | 0.0204 (inactive) | 0.598 | -0.496 | -4.62 (inactive) | 0.391 (inactive) | 0.501 (inactive)

Row | Compound | composite z-score [1] | composite z-score [2] | z-score [3] | z-score [4] | z-score [5] | z-score [6]
18 | CC(C)NC(=O)[C@@]1(c2ccc([N+](=O)[O-])cc2)CC(=O)N(CC23CC4CC(CC(C4)C2)C3)[C@@H]1c1ccc(CO)cc1 | 1.26 (inactive) | 0.918 | -0.948 | -4.97 (inactive) | 0.103 (inactive) | 0.412 (inactive)
19 | CN1C(=O)[C@@H]2[C@@H](CC(COc3ccccc3)=C3[C@@H](CCc4ccccc4)OB(O)C[C@@H]32)C1=O | 0.106 (inactive) | 0.774 | 1.52 | -6.67 (inactive) | 0.556 (inactive) | 0.768 (inactive)
20 | C=CC[C@@]1(C(=O)OC)N=C(c2ccc(OCCCO)cc2)O[C@@H]1c1ccccc1N=[N+]=[N-] | 0.741 (inactive) | 0.852 | -2.27 | -3.81 (inactive) | -0.312 (inactive) | 0.0948 (inactive)
21 | O=C1O[C@@H](c2ccccc2)[C@@H](c2ccccc2)N2[C@@H](c3ccc(OCCO)cc3)[C@]3(C(=O)Nc4ccc(C#CC5(O)CCCCCC5)cc43)[C@@H](C(=O)Nc3nc4ccccc4s3)[C@H]12 | 0.813 (inactive) | 0.667 | -1.59 | 1.03 (inactive) | 0.234 (inactive) | 0.42 (inactive)
22 | O=C(NC1CC1)[C@@H]1c2ccccc2C(=O)N(Cc2ccc(OC(F)(F)F)cc2)[C@H]1c1ccc(CO)cc1 | 2.46 (inactive) | 0.0303 | 0.599 | -3.51 (inactive) | -0.453 (inactive) | -0.577 (inactive)
23 | C=CCC(OC(C)=O)[C@@H]1[C@@H](N(Cc2cc3ccccc3o2)C(=O)Cc2ccc(OC)cc2)c2cc(OCCCO)ccc2N1C(=O)c1ccc2ccccc2n1 (some centres undefined) | -0.206 (inactive) | -0.454 | -2.17 | -2.1 (inactive) | 0.16 (inactive) | 0.158 (inactive)
24 | COc1ccc(C(=O)Nc2cccc(CN3C(=O)[C@@]4(O[C@@H](CC(=O)N5CCC[C@H]5CO)[C@H]([Si](C)(C)c5ccc(OC)cc5)[C@H]4C)c4ccccc43)c2)cc1 | 0.802 (inactive) | 0.639 | -2.16 | -2.8 (inactive) | -0.142 (inactive) | 0.071 (inactive)
25 | COC(=O)[C@@]1(Cc2ccc(F)cc2)[C@H]2c3cc(C(=O)N4CCCC4)n(CCc4ccccn4)c3C[C@H]2CN1C(=O)c1ccccc1 | 0.405 (inactive) | -0.189 | -1.31 | -4.83 (inactive) | 0.227 (inactive) | 0.247 (inactive)
26 | CC(C)[Si](C#CCCc1ccccc1)(O[C@H](c1ccccc1)c1cn(Cc2ccccc2)nn1)C(C)C | -0.0657 (inactive) | 0.574 | -0.374 | -1.64 (inactive) | -1.18 (inactive) | -1.16 (inactive)
27 | COC(=O)[C@H](Cc1ccccc1)N1CC2=CCCC=C[C@@H]2[C@H]1[C@H](O)Cc1ccccc1 | 0.444 (inactive) | -0.221 | -0.926 | -6.25 (inactive) | -0.359 (inactive) | -0.685 (inactive)
28 | CCOC(=O)C[C@H]1[C@H](OC(=O)c2cc3ccccc3oc2=O)[C@@H](NC(=O)CC(C)C)c2cc(OCCCO)ccc2N1C(=O)Cc1ccc(OC)cc1 | 0.101 (inactive) | 0.686 | -2.45 | -4.83 (inactive) | 0.372 (inactive) | -0.268 (inactive)
29 | CC1=C([C@H](O)CCc2ccccc2)[C@H](CO)n2c(=O)n(-c3ccccc3)c(=O)n2C1 | -0.611 (inactive) | 0.754 | 0.0483 | -2.24 (inactive) | -0.773 (inactive) | -0.906 (inactive)
30 | O=C(O)[C@H](Cc1ccccc1)n1cc(C2(O)CCCCC2)nn1 | -0.0467 (inactive) | 0.0248 | 0.074 | -1.04 (inactive) | 0.402 (inactive) | -0.535 (inactive)
31 | COCCCNC(=O)[C@@]1(CCS(=O)(=O)c2ccccc2)COC(c2ccc(OCCCO)cc2)=N1 | 1.85 (inactive) | -0.227 | 0.264 | -4.7 (inactive) | 0.103 (inactive) | 0.103 (inactive)
32 | NC(=O)NCC#Cc1ccc2c(c1)[C@]1(C(=O)N2)[C@H](c2ccc(OCCO)cc2)N2[C@H](c3ccccc3)[C@H](c3ccccc3)OC(=O)[C@H]2[C@@H]1C(=O)O | 0.348 (inactive) | -0.0846 | -1.17 | -5.33 (inactive) | 0.31 (inactive) | 0.2 (inactive)
33 | COC(=O)[C@@]1(Cc2ccccc2)[C@H]2c3cc(C(=O)N(C)C)n(CCSC(=N)N)c3C[C@H]2CN1C(=O)c1ccccc1 | -0.667 (inactive) | 0.903 | -0.118 | -3.8 (inactive) | 0.835 (inactive) | 0.849 (inactive)
34 | CC1CC/C=C\[C@H]2OC34C=CCN(C(C)(C)C)C(=O)[C@H]3N(CCCO)C(=O)[C@@H]4C2C(=O)O1 (some centres undefined) | 0.453 (inactive) | 0.774 | 0.428 | -3.59 (inactive) | 0.0854 (inactive) | -0.248 (inactive)
